Source: PubChem
This is a sample that favours compounds with a hit; in the whole collection about 7.9% have one here.
MCF10A rerep: DNA re-replication induction in MCF 10a cells. MCF 10A DNA re-replication, Hoechst nuclear intensity, 48 h. Potency, µM (titrated, usually from 46.1 µM), without a hit: top-dose activity, positive = re-replication, usual class: activators. 350,000 compounds, 2.9% hits; further: % of control where 0% means no effect; nearly all actives have a fitted effect of over 50% in size
HT1080 IDH1KD tx: toxicity to HT-1080 IDH1 knockdown cells (counter line); HT-1080 IDH1 knockdown viability, ATP luminescence, 48 h; Potency, µM (series often up to 46.1 µM), for inactives: top-dose activity, negative = toxicity, hits mostly cytotoxic; 360,000 compounds, 2% hits; AID 686971;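 further: 0% = DMSO wells and -100% = cell-free medium wells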
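Luminescent ATP read-out (CellTiter-Glo, 10 min at room temperature) after 48 h compound exposure at 37 °C gave viability of IDH1-knockdown HT-1080 cells. Activity was normalised to DMSO and cell-free wells, then fitted as concentration-response curves.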
HT1080NT lethal: kills 2HG-producing HT-1080-NT fibrosarcoma cells. HT-1080-NT fibrosarcoma viability, CellTiter-Glo ATP luminescence, 48 h. Potency, µM (highest dose often 46.1 µM), inactives show at the top dose activity, negative = less viability, usual class: cytotoxic. 360,000 compounds, 1.6% hits;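 further: NT is the 2HG producing partner of a matched IDH1 knockdown line; 0% = DMSO-treated cells and -100% = media-only wells without cells; nearly all actives have a fitted effect of over 55% in size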
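HT-1080-NT; 750 cells/well; 5% FBS RPMI; 48 h compound, 37 degrees C; CellTiter-Glo luminescence; curve fitting and curve-class assignment.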
SW480 rerep: DNA re-replication induction in SW480 cells; SW480 DNA re-replication, Hoechst DNA content imaging, 48 h; Potency, µM (series often up to 46.1 µM), for inactives: at the top dose re-replication activation, most hits filed as activators; 340,000 compounds, 1.8% hits; further: % of control where 0% means no effect; nearly all actives have a fitted effect of over 55% in size
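Readout is total intensity of Hoechst-stained nuclei, excited at 405 nm and collected at 500-530 nm. Compound treatment lasted 48 hr at 37 C in 5% CO2 before staining.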
KB-V1 cytotox: KB-V1 MDR subline cytotoxicity; KB-V1 MDR cells viability, CellTiter-Glo, 72 h; Potency, µM (series often up to 46.1 µM), hits mostly cytotoxic; 400,000 compounds, 3.4% hits; AID 1347076; further: on the % scale 0 is the no-effect control and ±100 the full control effect; nearly all actives have a fitted effect of over 60% in size
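Cytotoxicity via CellTiter-Glo luminescence after 72 h compound exposure at 37 degrees C. Cells: drug-selected KB-V1 line, DMEM phenol-red free plus 10% FBS. Compounds tested at multiple concentrations; normalized data fitted to concentration-effect curves.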
KB-3-1 tox: kills parental KB-3-1 adenocarcinoma cells; 400,000 compounds, 1.4% hits; KB-3-1 viability, CellTiter-Glo ATP luminescence, 72 h; Potency, µM (titrated, usually from 46.1 µM), hits mostly cytotoxic; AID 1347075; further: on the % scale 0 is the no-effect control and ±100 the full control effect; nearly all actives have a fitted effect of over 60% in size
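KB-3-1 parental drug-naive adenocarcinoma cells in DMEM/10% FBS, incubated 72 h at 37 C with pin-transferred compounds across a concentration series. Viability by CellTiter-Glo luminescence; concentration-response curves fitted after normalization.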
The depositor's hits bear a star; i = inactive; ? = inconclusive; · = not tested or not shown; [ ] = remark or other dose. The call rests on the fitted dose curve; in most records, active means well fitted curve in the direction sought with a large enough effect; inconclusive means small, poorly fitted or top-dose-only effect, or another doubt; inactive means no such curve, though single readings can be large; an effect the other way counts as inactive or inconclusive. Potency means the concentration at half of the fitted maximal effect.

SMILES	MCF10A rerep	HT1080 IDH1KD tx	HT1080NT lethal	SW480 rerep	KB-V1 cytotox	KB-3-1 tox
Cc1cccc(Nc2nc(N)nc(CN3CCN(Cc4ccc5c(c4)OCO5)CC3)n2)c1	8%	-18%	-20%	-1%	15µM*	i
COc1ccc2oc(-c3ccncc3)cc(=O)c2c1	-42%	-14%	-4%	-10%	3.7µM*	?
Cc1cc(N2C(=O)C(O)=C(C(=O)c3ccc(C)o3)C2c2cccc(Oc3ccccc3)c2)no1 (configuration not stated)	26µM*	4%	1%	?	i	i
O=[N+]([O-])c1ccc(NN=Cc2cccc([N+](=O)[O-])c2)cc1	23µM*	?	?	25%	i	i
COc1ccc(C(=O)Nc2cnc(NC(=O)c3cccs3)cc2C)cc1	7.3µM*	-1%	14%	?	i	i
O=C(Nc1ccc(S(=O)(=O)N2CCCC2)cc1)c1ccc([N+](=O)[O-])o1	1.8µM*	15µM*	16µM*	0.73µM*	?	?
CCCn1c(SCC(=O)N2CCc3ccccc3C2)nc2c1c(=O)n(C)c(=O)n2C	3%	1%	4%	-2%	3.7µM*	i
Cc1ccc(Cl)cc1NC(=S)NCCCSC1CCCCC1	?	18µM*	-30%	15%	?	?
CCCCC1(COC(=O)CCC(=O)O)C(=O)N(c2ccccc2)N(c2ccccc2)C1=O	10%	5%	-8%	0%	i	i
CCCc1nccn1S(=O)(=O)c1cc(Br)ccc1OC	·	·	·	·	i	i
O=C(c1ccccc1F)N1CCN(Cc2cccc(Cl)c2)CC1	0%	5%	-3%	0%	21µM*	i
COc1ccc(CCNC(=O)Cn2nnc(-c3ccc(C(F)(F)F)cc3)n2)cc1OC	·	·	·	·	i	i
COc1cc(/C=C/c2nc3cc(Cl)ccc3c(=O)n2-c2cccc(C(F)(F)F)c2)cc(OC)c1OC	·	·	·	·	i	i
COc1ccc2[nH]cc(CCNC(=O)/C=C/[C@H]3O[C@@H](n4cnc5c(NC(=O)c6ccccc6)ncnc54)[C@H](O)[C@@H]3O)c2c1	·	23%	25%	·	i	i
O=C(Nc1ccc(N2CCOCC2)cc1)c1ccc([N+](=O)[O-])o1	4.6µM*	5.2µM*	7.3µM*	1.3µM*	?	i
CC(=O)Oc1ccccc1C(=O)Nc1ccccc1	?	·	·	-31%	i	i
O=C(CCCN1C(=O)/C(=C/c2ccccc2Cl)SC1=S)N1CCOCC1	?	-1%	-6%	?	i	?
O=C(NC(c1ccc(Cl)cc1)c1cnccn1)C1CCN(Cc2ccccc2)CC1 (configuration not stated)	·	4%	7%	·	i	i
CC1(C)Oc2ccc3ccc(=O)oc3c2/C(=C/Nc2ccc(O)cc2)C1=O	?	-19%	?	?	?	i
CCCC(=O)Nc1nn(CC(C)C)c2nc3cc(C)ccc3cc12	?	-9%	-1%	21%	i	i
CC(=O)c1c(O)cc(O)c(C(C)=O)c1O	20%	18µM*	13µM*	?	i	i
COc1ccccc1C(=O)NCC(=O)N/N=C/c1ccc2c(c1)OCO2	?	21µM*	?	?	i	?
O=C(Nc1ncc2c(n1)-c1ccccc1OC2)c1cccc([N+](=O)[O-])c1	0%	2%	5%	-4%	i	i
COc1ccc2sc(-c3ccc(N(C)C)cc3)c(C#Cc3cncn3C)c2c1	?	26µM*	26µM*	1.3µM*	?	10µM*
Cc1c(Cc2ccc3c(c2)OCO3)sc(NC(=O)c2ccc3ccccc3c2)c1C(N)=O	15µM*	-1%	11%	-2%	i	?
SMILES	MCF10A rerep	HT1080 IDH1KD tx	HT1080NT lethal	SW480 rerep	KB-V1 cytotox	KB-3-1 tox
CC(=O)Nc1ccc(NS(=O)(=O)c2cc(-c3cnc(C4CC4)o3)ccc2C)cc1	-5%	-6%	-4%	-6%	?	i
Cc1ccc2oc(=O)n(CCNC(=O)Nc3ccc(Cl)cc3)c2c1	·	·	·	·	i	i
c1ccc(CCN2CCN(c3ncnc4c3cnn4-c3ccccc3)CC2)cc1	?	-1%	2%	-7%	i	?
CCc1ccc(-n2c(-c3ccccc3)c(C)n3c4c(=O)n(C)c(=O)n(C)c4nc23)cc1	·	·	·	·	i	i
N#CC1=C(N)Oc2cc(N)ccc2C1C1CC=CCC1 (configuration not stated)	6.5µM*	?	?	16µM*	6.5µM*	?
COc1cc(C(=O)OCC(=O)Nc2ccc(SC(F)F)cc2)cc(OC)c1OC	0%	1%	-7%	-19%	15µM*	i
C/C(=N\NC(=O)c1cccc(S(=O)(=O)N2CCOCC2)c1)c1ccc(O)cc1	-2%	11%	4%	3%	i	i
Cc1ccccc1N(CC(=O)NCCSC1CCCCC1)S(=O)(=O)c1ccccc1	20%	5%	4%	-2%	10µM*	?
O=C1C2C(c3ccccc3)C=CC(c3ccccc3)C2C(=O)N1CCO (configuration not stated)	-3%	20%	-13%	-2%	i	i
CCc1ccc(S(=O)(=O)NCc2ccc(C(=O)NCCN(Cc3ccccc3)C(C)C)cc2)cc1	·	16µM*	?	·	?	i
C=CCN1C(=O)/C(=C/c2ccc(OC(C)=O)c(OCC)c2[N+](=O)[O-])SC1=S	3.7µM*	21µM*	9.2µM*	23%	?	?
c1ccc(Cn2nnc3c(N4CCCCCC4)ncnc32)cc1	?	-25%	-22%	8%	i	?
COc1ccc(CN([C@H](C)CO)S(=O)(=O)N(Cc2ccccc2)[C@H](CO)C(C)C)cc1	-11%	8%	12%	-15%	i	i
CS(=O)(=O)c1ccc(C(=O)OCc2nnc(-c3ccccc3)o2)cc1[N+](=O)[O-]	?	4.1µM*	7.3µM*	?	?	i
Cc1ccnc2cc(Cl)c(Cl)cc12	·	·	·	·	?	i
COc1ccccc1CCNC(=O)C(=O)NCC(c1ccco1)S(=O)(=O)c1cccs1 (configuration not stated)	·	·	·	·	?	i
COc1ccccc1CNC(=O)C1CCN(S(=O)(=O)c2ccc3c(ccn3C)c2)CC1	·	·	·	·	i	i
CCOC(=O)c1c(NC(=O)c2ccccc2Br)sc2c1CCc1ccccc1-2	?	1%	4%	16µM*	13µM*	i
